CYP2C9 act – human CYP2C9 activators, primary screen, biochemical, luminescence | recombinant CYP2C9, luciferin-H conversion; hits give high values; factor 1 = untreated enzyme, 0 = blocked | activation factor at 5 µM | 1.4% of 96,000 active | AID 1024, 2008;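 active means activation factor of 2 or more for CYP2C9 at a 5 µM dose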;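 further: 0 = sulfaphenazole-blocked wells and 1 = vehicle-only wells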
Target sequence (P11712 whole entry, looked up): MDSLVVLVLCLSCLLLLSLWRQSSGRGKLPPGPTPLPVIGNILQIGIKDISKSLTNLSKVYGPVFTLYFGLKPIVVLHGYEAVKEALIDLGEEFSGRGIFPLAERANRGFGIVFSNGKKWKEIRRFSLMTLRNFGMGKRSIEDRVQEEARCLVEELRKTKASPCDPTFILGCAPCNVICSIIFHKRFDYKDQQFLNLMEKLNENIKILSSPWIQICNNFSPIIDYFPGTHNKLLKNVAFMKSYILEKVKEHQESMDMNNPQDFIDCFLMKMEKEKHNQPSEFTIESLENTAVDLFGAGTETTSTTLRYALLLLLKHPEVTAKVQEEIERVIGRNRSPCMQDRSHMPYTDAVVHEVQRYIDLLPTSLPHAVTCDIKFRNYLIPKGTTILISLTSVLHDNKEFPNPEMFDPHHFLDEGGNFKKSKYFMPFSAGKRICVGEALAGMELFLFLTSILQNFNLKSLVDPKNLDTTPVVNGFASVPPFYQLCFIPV
PostGolgi ctrl – growth inhibition of yeast control strain, primary screen, counter-screen for post-Golgi transport modulator project. 5% of 98,000 active. AID 738, 2007. inhibition, % at 10 µM. efflux-deficient yeast background strain, growth absorbance A615, 16 h
CYP2C19 inhib – blockers of cytochrome P450 2C19 activity – biochemical, luminescence, ADME assay, primary screen; P33261; AID 778, 2007; inhibition, % at 5 µM; CYP2C19 Supersomes, luciferin-H EGE luminescence, 30 min; 21% of 96,000 active;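 active means CYP2C19 inhibition above a set limit at 5 µM in the primary screen, cut at about 50% in these data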;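 further: plate controls were negative control wells for no effect and 2.5 mM tranylcypromine positive control for full effect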
CYP2C19 act – human CYP2C19 activators, primary screen, biochemical, luminescence. recombinant CYP2C19, luciferin-H EGE luminescence; hits give high values; 0 = fully inhibited enzyme, 1 = untreated enzyme. activation factor at 5 µM. 96,000 tested, under 10 active. AID 1025, 2008;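 active means activation factor of at least 2 at 5 µM in the primary screen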;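 further: 0 = wells with 2.5 mM tranylcypromine and 1 = vehicle-only wells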
PostGolgi yeast – phenotypic screen on post-Golgi transport, primary screen. post-Golgi transport phenotypic cell assay. inhibition, % at 10 µM. 0.9% of 98,000 active;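 further: yeast cells grown in 1536-well plates; yeast grown about 18 h at 30C before absorbance read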
CYP2C9 inh – blockers of cytochrome P450 2C9 activity – biochemical, luminescence, ADME assay, primary screen; 20% of 96,000 active; AID 777, 2007; CYP2C9 Supersomes, luciferin-H conversion; inhibition, % at 5 µM; P11712;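 active means blocking of liver enzyme CYP2C9 beyond about 50% at 5 µM, limit read from the data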
* = called active by the depositor. This is a sample that favours compounds with a hit; in the whole collection about 32% have one here. Unless noted, no stated cut-off is given here; in the data, active means inhibition above about 30%; inactive means the rest.

`CCOc1cc(C)c(S(=O)(=O)Nc2ccc(F)cc2)cc1C` gave CYP2C9 act 0, PostGolgi ctrl 51.8*, CYP2C19 inhib 99.9*, CYP2C19 act 0, PostGolgi yeast -4.2 and CYP2C9 inh 96.8*.
For N#CC1=C(S)N=C(N)C(c2nc(-c3ccccc3)cs2)C12CCCCC2 (stereo not given) the results were CYP2C9 act 0.3, PostGolgi ctrl 14.2, CYP2C19 inhib 59.5*, CYP2C19 act 0.4, PostGolgi yeast 2.2 and CYP2C9 inh 67.1*.
CC(C)OC(=O)C1CC=CCC1C(=O)Nc1ccc(Cl)cc1 (stereo not given) was read as CYP2C9 act 0.5, PostGolgi ctrl 16.4, CYP2C19 inhib 91.3*, CYP2C19 act 0.1, PostGolgi yeast 1.1 and CYP2C9 inh 52.5*.
`COc1cc2c(cc1NC(=O)CSc1ccccn1)oc1ccccc12` gave CYP2C9 act 1, PostGolgi ctrl 5.4, CYP2C19 inhib 11.6, CYP2C19 act 0.9, PostGolgi yeast 14.3 and CYP2C9 inh 3.8.
For CCCCCCCCCOC(=O)C(CC(=O)O)N1CCOCC1 (stereo not given) the results were CYP2C9 act 0.2, PostGolgi ctrl -0.5, CYP2C19 inhib 3.9, CYP2C19 act 1, PostGolgi yeast 4.4 and CYP2C9 inh 77.0*.
For Cc1cc([N+](=O)[O-])c(C(C)(C)C)cc1N the results were CYP2C9 act 1, PostGolgi ctrl 6.5, CYP2C19 inhib 88.7*, CYP2C19 act 0.1, PostGolgi yeast 3.3 and CYP2C9 inh 0.5.
Screening COc1ccc(CC(=O)Nc2c3c(nn2C(C)(C)C)CS(=O)C3)cc1 (stereo not given) returned CYP2C9 act 0.9, PostGolgi ctrl 1.6, CYP2C19 inhib 16.9, CYP2C19 act 0.8, PostGolgi yeast -4.7 and CYP2C9 inh 14.4.
`O=C(NCC1CCCO1)c1onc(CSc2cccc(Cl)c2)c1C(=O)O` (stereo not given) gave CYP2C9 act 0.5, PostGolgi ctrl -4.1, CYP2C19 inhib 28.0, CYP2C19 act 0.7, PostGolgi yeast -3.5 and CYP2C9 inh 54.7*.
`C=CCNC(=O)c1cc(-c2ccc(Br)cc2)on1` gave CYP2C9 act 1, PostGolgi ctrl -2.5, CYP2C19 inhib -14.2, CYP2C19 act 1.1, PostGolgi yeast -4.0 and CYP2C9 inh -2.2.
For COc1ccc(NC2C=CS(=O)(=O)C2)c(OC)c1 (stereo not given) the results were CYP2C9 act 1.2, PostGolgi ctrl 0.6, CYP2C19 inhib -14.5, CYP2C19 act 1.1, PostGolgi yeast 8.0 and CYP2C9 inh -16.9.
For CCC(=O)N1CCN(c2nc(C)nc3sc(C)c(C)c23)CC1 the results were CYP2C9 act 0.7, PostGolgi ctrl 12.0, CYP2C19 inhib 16.8, CYP2C19 act 0.8, PostGolgi yeast 17.2 and CYP2C9 inh 28.0.
CC(CN1CCOCC1)(NS(=O)(=O)c1ccccc1)c1ccccc1 (stereo not given) was read as CYP2C9 act 0.4, PostGolgi ctrl 11.3, CYP2C19 inhib 92.0*, CYP2C19 act 0.1, PostGolgi yeast -3.6 and CYP2C9 inh 59.8*.
For CCOC(=O)c1cn(CC)c2ccc(Br)cc2c1=O the results were CYP2C9 act 2*, PostGolgi ctrl 7.8, CYP2C19 inhib 5.6, CYP2C19 act 0.9, PostGolgi yeast -5.0 and CYP2C9 inh -95.7.
Screening Cc1ccc(Nc2c([N+](=O)[O-])ccc3c2=NC2(CCCCC2)N=3)cc1 returned CYP2C9 act 0.7, PostGolgi ctrl 8.3, CYP2C19 inhib 6.7, CYP2C19 act 0.9, PostGolgi yeast -6.7 and CYP2C9 inh 32.3.
Screening COc1c(OC(C)=O)ccc(/C=C/c2ccc3ccccc3n2)c1[N+](=O)[O-] returned CYP2C9 act 0.7, PostGolgi ctrl 72.7*, CYP2C19 inhib 88.6*, CYP2C19 act 0.1, PostGolgi yeast -1.8 and CYP2C9 inh 27.4.
`Cc1csc(NC(=O)CSc2nc(C(C)C)nc3c2c(=O)n(C)c(=O)n3C)n1` gave PostGolgi ctrl -0.1 and PostGolgi yeast 18.9.
For C=CCn1c(SC(CCO)C(=O)NCc2ccco2)nc2sc3c(c2c1=O)CCC3 (stereo not given) the results were CYP2C9 act 0.4, PostGolgi ctrl 1.9, CYP2C19 inhib 13.0, CYP2C19 act 0.9, PostGolgi yeast -13.0 and CYP2C9 inh 55.6*.
CC(C)c1nc2oc3ccccc3c(=O)c2c(=O)n1-c1ccccc1 was read as CYP2C9 act 1.1, PostGolgi ctrl -2.1, CYP2C19 inhib -10.2, CYP2C19 act 1.1, PostGolgi yeast -9.1 and CYP2C9 inh -8.6.
`COc1ccc(OCCC(=O)OCC(=O)NC(=O)NC(C)(C)C)cc1` gave CYP2C9 act 0.2, PostGolgi ctrl 6.3, CYP2C19 inhib 84.4*, CYP2C19 act 0.2, PostGolgi yeast 6.6 and CYP2C9 inh 82.7*.
COc1ccc(N2CCN(C(=S)Nc3cccc(C)c3C)CC2)cc1 was read as CYP2C9 act 1.1, PostGolgi ctrl -5.0, CYP2C19 inhib -4.8, CYP2C19 act 1, PostGolgi yeast -1.6 and CYP2C9 inh -9.0.
Screening CC(=O)c1c(COC(=O)c2ccccc2)nc2ccccc2[n+]1[O-] returned CYP2C9 act 0.7, PostGolgi ctrl 7.1, CYP2C19 inhib 73.4*, CYP2C19 act 0.3, PostGolgi yeast -5.5 and CYP2C9 inh 33.4.
Screening Nc1ccc2c(c1)C(=O)N(CCCC(=O)O)C2=O returned CYP2C9 act 1.1, PostGolgi ctrl 19.3, CYP2C19 inhib 4.1, CYP2C19 act 1, PostGolgi yeast -18.6 and CYP2C9 inh -6.9.
Screening Cc1occc1-c1nnc(SCC(=O)NCc2cccs2)n1-c1ccc(F)cc1 returned CYP2C9 act 0.4, PostGolgi ctrl 8.2, CYP2C19 inhib 42.6, CYP2C19 act 0.6, PostGolgi yeast -1.9 and CYP2C9 inh 63.0*.
For COc1ccccc1NC(=O)N(Cc1ccco1)Cc1cc2ccc(C)c(C)c2[nH]c1=O the results were CYP2C9 act 0.4, PostGolgi ctrl 41.1*, CYP2C19 inhib 22.4, CYP2C19 act 0.8, PostGolgi yeast 10.7 and CYP2C9 inh 63.9*.
`Cc1csc(SCc2ccc(C(=O)O)cc2)n1` gave CYP2C9 act 1, PostGolgi ctrl 3.0, CYP2C19 inhib -4.9, CYP2C19 act 1, PostGolgi yeast -13.2 and CYP2C9 inh -4.3.

Screens deposited in PubChem by several laboratories.
